Results on 40 compounds are retold here after ChEMBL document CHEMBL3988442, “University of Dundee, Small-Polar-MMV Screening Library” (2021).

Structures are written as SMILES.

The assay deals with AMP-activated protein kinase, AMPK (Homo sapiens) (UniProt P54646+O43741+P54619+Q9UGJ0+Q9Y478+Q13131+Q9UGI9). As to the kind of experiment: AMP-dependent Kinase enzyme assay. An in vitro enzyme assay that detects ADP turnover that is directly proportional to AMPK activity. This uses naive AMPK that is activated during the assay with MK-8722. Further details: scale not given: direction of the effect not stated beside the values. The conditions noted are these: 30 µM. Type of assay: functional.
`O=C(Nc1ccc2c(c1)C(=O)NC2=O)c1cccs1`: the Percent Effect amounted to 16.2%.

In the case of `COCCN1C[C@@H](C(=O)O)[C@H](c2ccccc2C)C1`, the Percent Effect is -1.51%.

Turning to `COC(=O)c1ncccc1N1CCN(C(=O)CN2CCOCC2)CC1`, the Percent Effect worked out at 5.94%.

`COc1cc2ncn(Cc3ncc[nH]3)c(=O)c2cc1OC`: the Percent Effect was -1.8%.

As for `COc1ccc(OC2CCN(C(=O)c3cnc(C)s3)CC2)cc1`, the Percent Effect was -2.19%.

For the compound `CO[C@@H]1CCC[C@@H](NC(=O)c2cccc(F)c2)[C@H]1O`, the Percent Effect is 10.3%.

On to `CCc1cnc(CNC(=O)NCCCO)s1`, for which the Percent Effect was determined as 9.14%.

Consider `CCN(Cc1nccn1C)C1CCN(c2ccccc2)C1=O` (stereo not given), for which the Percent Effect is -7.13%.

Consider `Cc1cccc(C2(CNC(=O)c3ccnc(N(C)C)c3)CCOCC2)c1`, for which the Percent Effect was -0.987%.

As for `COCCN(C)C[C@@H]1CN(Cc2ccnc3ccccc23)C[C@@H]1CO`, the Percent Effect was -4.2%.

`O=C(c1cnn[nH]1)N(Cc1ccncc1)CC1CCCO1` (stereo not given): the Percent Effect is -5.18%.

For the compound `Cc1nccn1CCCN1CCCC(c2nccn2CC2CCC2)C1` (stereo not given), the Percent Effect stood at 1.25%.

As to `CC(C)[C@]1(O)CN(C(=O)C2(Cn3cccn3)CC2)C[C@H]1C`, the Percent Effect is -3.27%.

Turning to `Fc1ccc(N2CCCN(c3ccc(Cn4ccnc4)cn3)CC2)cc1`, the Percent Effect is -3.34%.

For `O=C(c1cscn1)N1CCc2[nH]nc(Nc3ccccc3)c2C1`, the Percent Effect is 10.9%.

On to `CC(NC(=O)NCc1cccnc1N(C)C)c1cccs1` (stereo not given), for which the Percent Effect is -8.61%.

Consider `O=C(c1nc(N2CCCC2)ncc1Cl)N1CCN(Cc2ccsc2)CC1`, for which the Percent Effect came to 7.12%.

`Cc1ccnc(NC(=O)c2ccc(F)c(S(=O)(=O)NC3CC3)c2)c1`: the Percent Effect is -7.9%.

On to `COc1ccc(Br)c(NC(=O)NCc2cnn(C)c2)c1`, for which the Percent Effect is -1.99%.

For `O=C(NCc1nc[nH]n1)c1cc(COc2cccc(F)c2)[nH]n1`, the Percent Effect stood at 2.9%.

For `Cc1nn(C)c(C)c1-c1ccc(=O)n(C(C)C(=O)NC2CCCC2)n1` (stereo not given), the Percent Effect was found to be 9.03%.

With `O=C(Cc1nc(-c2ccncc2)n[nH]1)N1CCOCC1`, the Percent Effect turned out to be 7.55%.

Take `Cc1cccc(C(C(=O)NC(C)(C)CN2CCOCC2)N(C)C)c1` (stereo not given): the Percent Effect is -14.1%.

In the case of `CC(C)Oc1cccc(F)c1C(C(=O)O)N1CCCN(C)CC1` (stereo not given), the Percent Effect is 3.49%.

For `CN(C)c1ccc(CN2CCN(c3ccc(C#N)cc3)C(=O)C2)cn1`, the Percent Effect is -0.161%.

Take `CCN(C(=O)CN1CCCC1c1c(C)nn(C)c1OC)C1CC1` (stereo not given): the Percent Effect was 3.98%.

For `CC(C)N(C)S(=O)(=O)c1ccc2c(c1)CCN(C(=O)c1cscn1)C2`, the Percent Effect was -3.43%.

For the compound `CC(C)N(Cc1ccccn1)C(=O)CCC(=O)c1ccc(F)cc1F`, the Percent Effect was -0.0134%.

`CC(C)COc1cncc(N(C)C2CCN(c3ncccn3)CC2)n1`: the Percent Effect stood at 7.4%.

Take `COc1cc(CN2CC[C@@H](N3CCCCCC3)[C@H](O)C2)cc(Cl)c1OC`: the Percent Effect turned out to be 13.6%.

Take `CN(C)c1ccc(C(=O)Nc2ccn(CCc3ccncc3)n2)cc1`: the Percent Effect came to 10.3%.

Turning to `OC1CCCN(Cc2cn(CC3CCN(C4CCSCC4)CC3)nn2)C1` (stereo not given), the Percent Effect was 8.15%.

Consider `CN(Cc1ccsc1)C(=O)c1nc(N2CCCC2)ncc1Cl`, for which the Percent Effect is -1.6%.

On to `COc1cccc(O[C@H]2CCN(c3nc(C)cc(C)n3)CC[C@@H]2O)c1`, for which the Percent Effect stood at 1.31%.

With `COc1ccc(Cn2c(CCc3c(C)n[nH]c3C)n[nH]c2=O)cc1`, the Percent Effect is -3.53%.

For the compound `Cc1noc(C2CCN(Cn3cc(Br)cn3)CC2)n1`, the Percent Effect was 18.3%.

Take `Cc1cccc(C)c1Nc1noc2c1CN(C(=O)c1ccn(C)n1)CC2`: the Percent Effect worked out at 15.9%.

On to `CC(O)CN1CCN(Cc2coc(-c3ccccc3Cl)n2)CC1` (stereo not given), for which the Percent Effect is -13.3%.

On to `CN(Cc1noc(-c2ccccc2)n1)C(=O)CSc1nnc(N)s1`, for which the Percent Effect was 1.22%.

On to `CCNC(=O)c1ccnc(CC2COc3c(cccc3OC)C2)c1` (stereo not given), for which the Percent Effect was -3.13%.
